# Measured values taken from PubChem BioAssay AID1053143 (Broad Institute, 2014).
# In all, about 3,400 compounds went through this assay and about 120 (3.5%) were called active. Not all results are given here. Potency and affinity values are given separately. Unmarked numbers belong to inactive results. No rule for the calls is given here.
# Assay: viability loss in HepG2 hepatoma cells – cell-based, ATP luminescence, cherry-pick, activator set 2, cytotoxicity control, dose response (AID 1053143)
# Details: CellTiter-Glo ATP luminescence, 72 h; series mostly up to 26 µM; activity change, negative = cytotoxicity: at the top concentration
row,Structure (SMILES),"activity change, negative = cytotoxicity"
1,Nc1[nH]n(-c2ccccc2)c(=O)c1N=Nc1ccccc1,-8.67%
2,CC(=O)Nc1cccc(-c2csc(Nc3ncccn3)n2)c1,4.47%
3,COc1ccc(N(C(=O)c2ccc(S(=O)(=O)N3CCCC3)cc2)C2C=CS(=O)(=O)C2)cc1 (stereo not drawn),-4.95%
4,N/C(=N\OC(=O)c1ccc2c(c1)OCO2)c1ccncc1,-0.949%
5,N#Cc1cccc(NC(=O)COC(=O)Cn2nc(-c3ccccc3)oc2=O)c1,-7.49%
6,CC1CC(O)C(C)CN1 (stereo not drawn),9.74%
7,O=C(NC1CCCCC1)c1ccc2ccccc2c1,-2.43%
8,CCc1ccccc1Nc1nc(N)nc(CSCC(=O)Nc2ccc(C)c(C)c2)n1,-11.2%
9,O=c1[nH]c(-c2ccccc2)nnc1-c1ccccc1,-10.4%
10,O=C(OCC(=O)c1ccc(Br)s1)c1ccc(O)cc1,-0.455%
11,c1cncc(CNc2cccc(-c3nc4ccccc4[nH]3)c2)c1,6.83% [at 12 µM]
12,O=C(Nc1ccc(-c2nc3ccccc3o2)cc1)c1cccnc1,10.4%
13,Cc1ccc(-c2cc3nc(NCCc4ccncc4)n(C)c(=O)c3s2)cc1,-1.72%
14,Cc1ccc(C(=O)Nc2ccc(N3CCCCC3)cc2)cc1,-5.53%
15,O=C(Cc1ccccc1)Nc1ccc(N2CCCCC2)cc1,-10%
16,COc1ccc(-c2cn3cccc(C)c3n2)cc1F,-15.3%
17,COc1ccc(C2=Nc3ccccc3N(C(=O)c3ccc4ncccc4c3)C2C(=O)NC(C)(C)C)cc1 (stereo not drawn),-21.3%
18,CN(C)c1ccc(N=Nc2ccc(S(N)(=O)=O)cc2)cc1,-4.4%
19,Cc1ccc2nc(/C=C/c3cccc(F)c3)ccc2c1,-21.2%
20,COc1cc(/C=C/c2ccc3cccc(O)c3n2)cc(Cl)c1OC,-24.2%
21,CCNS(=O)(=O)c1ccc2nc(NC(=O)/C=C/c3cc(OC)c(OC)c(OC)c3)sc2c1,-1.13%
22,Cc1cccc(/C=C/c2ccccc2)n1,5.81%

row,Structure (SMILES),"activity change, negative = cytotoxicity"
1,Cc1cccc(NC(=O)Nc2ccc3c(c2)OCO3)n1,-21.1%
2,O=C(NC1CCCC1)c1noc2c1CCCCC2,5.25%
3,O=C(NC1CCCCCCC1)NC1CCCCC1,1.7%
4,O=C(Nn1c(SCc2cccc([N+](=O)[O-])c2)nc2ccccc2c1=O)c1ccccc1,-5.38%
5,O=C(Nc1ccc(N2CCCC2)cc1)c1cccc(Cl)c1,-16.3%
6,Cc1ccc(Nc2cc(C)nc(-c3ccccc3O)n2)cc1,-4.25%
7,Oc1ccccc1/C=N/Nc1cccc2cccnc12,-6.46%
8,O=C(O)c1ccc(N/N=C/c2cccc3cccnc23)cc1,-16.7%
9,COc1ccc(-c2cc3cc(OC)c(OC)cc3cn2)cc1,-3.55%
10,COc1cccc(NC(=O)NCc2ccccn2)c1,0.982%
11,Cc1cccc(-n2ncc3c(N4CCC(C)CC4)ncnc32)c1,0.798%
12,Cc1nn(Cc2ccccc2Cl)c(Cl)c1C(=O)NCCc1ccccc1,1.52%
13,CN(C)C(=O)c1ccc(-c2cc(C(F)(F)F)nn2C)s1,-17.9%
14,Cc1ccnc(NC(=O)c2ccc([N+](=O)[O-])s2)c1,-23.6%
15,O=C(COc1ccc(Cl)cc1)Nc1ncc([N+](=O)[O-])s1,-16.9%
16,Brc1ccccc1-c1nc2c3ccccc3ncn2n1,-16.9%
17,Cc1nc2nc(-c3cccs3)cn2nc1C,-15.8%
18,O=c1[nH]c2ccccc2nc1-c1cccs1,-22%
19,COc1ccc(-c2ccc(SCC(=O)Nc3cc(C)on3)nn2)cc1OC,-11.4%
20,Cc1ccc(C(=O)OCC(=O)c2ccccc2)cc1,3.4%
21,Cc1nc(SCC(=O)c2cccs2)c2oc3ccccc3c2n1,-3.26%
22,COc1ccccc1/C=C/C(=O)Oc1cccc2cccnc12,-14.1%

row,Structure (SMILES),"activity change, negative = cytotoxicity"
1,O=C(/C=C/c1ccco1)Nc1cccnc1,-4.29%
2,CCc1ccc(NC(=O)c2cccnc2)cc1,4.52%
3,CS(=O)(=O)N1CCc2nc(-c3ccccc3)sc2C1,0.131%
4,Cc1ccc(/C=N/NC(=O)c2ccco2)cc1,7.95%
5,Cc1ccc(CCC(=O)Nc2ccccc2F)s1,22.1%
6,CCCC(=O)Nc1sc(C(=O)Nc2cccc(N)c2)c(C)c1C(=O)OC,-11.7%
7,O=C(Nc1ccccc1F)Nc1ccccc1F,15.9% [at 12 µM]
8,COc1ccc(NC(=O)c2c(NC(=O)CCC(=O)O)sc(-c3ccccc3)c2C)cc1,-7.68%
9,c1ccc(Cn2c(-c3ccco3)nc3nc4ccccc4nc32)cc1,-16.9%
10,Cc1scc(C(=O)N/N=C/c2ccc(Cl)s2)c1C,-1.2%
11,COc1ccc(-c2cn3cccc(C)c3n2)cc1Br,-4.83%
12,O=c1c2ccccc2nc2c3ccccc3c(NCc3ccccn3)nn12,-3.53% [at 6 µM]
13,C=CCSc1cc(C)nc2c(-c3ccccc3)cnn12,-26%
14,CC(C)(C)c1cc(NCCCn2ccnc2)n2ncc(-c3ccccc3)c2n1,-19.6%
15,Cc1cc(C)n(-c2cc(C(C)(C)C)nc3c(-c4ccccc4)cnn23)n1,-9.79%
16,CN(C)c1ccc(C#Cc2ccc3cc(CCCO)oc(=O)c3c2)cc1,1.77%
17,Cc1ccc(-n2nc3c(n2)/C(=N/O)CC/C3=N\O)cc1,-13.2%
18,CCCCCC(=O)Nc1nc2ccccc2[nH]1,-10%
19,Cc1ccc(-c2csc(NC(=O)c3cccc(C)c3)c2C(=O)O)cc1,-4.95%
20,N/C(=N\OC(=O)COc1ccccc1)c1ccccn1,-7.81%
21,CCCCNc1c(-c2ccc(SC3CCCCC3)cc2)nc2ccccn12,-6.41%
22,O=c1[nH]c(/C=C/c2ccc(Br)cc2)nc2ccccc12,-13.3% [at 12 µM]

row,Structure (SMILES),"activity change, negative = cytotoxicity"
1,c1ccc([C@H]2CN3C(=N2)Sc2ccccc23)cc1,-21.7% [at 12 µM]
2,O=C(NC1CCCC1)c1cc(-c2ccc(Cl)cc2)on1,-11.1%
3,O=C(NC1CCCCC1)c1cc(-c2cccs2)on1,-1.19%
4,COc1cc2nn(-c3ccccc3N)nc2cc1OC,-9.19%
5,Cc1csc(NC(=O)Nc2cccc(Cl)c2)n1,-9.02%
6,CCOC(=O)c1sc(NC(=O)Nc2ccc(Cl)cc2)nc1C,-4.05% [at 12 µM]
7,CCOC(=O)c1sc(NC(=O)C2CCC2)cc1C,-22.4%
8,Cc1ccc(NC(=O)c2sccc2C)nc1,-18%
9,Cc1ccc(C(=O)/C=C/Nc2ccccc2C(N)=O)cc1,-20.8%
10,Cn1cccc1C(=O)Nc1ccc(N2CCOCC2)cc1,-18.9%
11,COc1cccc2nc3cc(C)c(C)cc3nc12,-12.1%
12,CCCC1CCC(c2ccc(OCC)cc2)=CC1=O (stereo not drawn),-5.38%
13,Cc1ccc2nc(SCC(=O)c3ccc(O)cc3O)[nH]c2c1,-3.55%
14,Fc1ccccc1COc1ccc(/C=N/n2cnnc2)cc1,-11%
15,Fc1ccccc1Cn1nnc(-c2ccc3c(c2)OCO3)n1,-26.9%
16,CCN1C(=O)S/C(=C\c2ccc(N3CCOCC3)cc2C)C1=O,21.6%
17,O=C(Nc1nc2c(F)cccc2s1)c1ccco1,-9.02%
18,Cn1c(=NC(=O)c2cnccn2)sc2ccccc21,-11.9%
19,Cc1sc(NC(=O)C2CCCCC2)c(C#N)c1-c1ccccc1,-2.58%
20,COc1ccc2oc(C(=O)Nc3ccccn3)c(C)c2c1,-22.9%
21,CCOc1ccc2oc(C(=O)Nc3nccs3)c(C)c2c1,-0.418%
22,COc1ccc(N=C2SC(CC(=O)Nc3ccccc3)C(=O)N2Cc2ccco2)cc1 (stereo not drawn),-1.28%
